According to the supplement of paper PMC6555819:

What was measured:
Assay in all cases: PBM binding z-score (relative to random genomic background probes); higher = stronger binding; sequences stand for … in GC…GCGATTGACAGCGTAGAATGAAGG
[1] = tested on: RARb homodimer (NR concentration 270 nM)
Summary of the method: (§1)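 Binding buffer was PBS pH 7.4 with 2% milk, 0.02% Triton X-100, 1 mM DTT, 0.2 mg/mL BSA and 0.4 mg/ml salmon testes DNA. In it, ligand-free nuclear receptor dimers were incubated 1 h on custom Agilent 4×180K protein-binding microarrays carrying double-stranded probes. Antibodies against each partner (one per run) detected binding, and z-scores were calculated against random background probes after regression normalization of scanned fluorescence.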

[2] = tested on: RARg:RXRa (NR concentration 270 nM, RXRa partner concentration 90 nM)
Summary of the method: as §1

[3] = tested on: RARg homodimer (NR concentration 270 nM)
Summary of the method: as §1

[4] = tested on: RXRa DBDmut IVT, anti-RXR (DBD mutation: RXRa K156A/R161A, NR concentration 90 nM)
Summary of the method: as §1

[5] = tested on: RXRa homodimer (NR concentration 180 nM)
Summary of the method: as §1

[6] = tested on: THRa:RXRa (NR concentration 90 nM, RXRa partner concentration 90 nM)
Summary of the method: as §1

[7] = tested on: THRa homodimer (NR concentration 90 nM)
Summary of the method: as §1

[8] = tested on: VDR homodimer (NR concentration 270 nM)
Summary of the method: as §1

Sequence	PBM binding z-score [1]	PBM binding z-score [2]	PBM binding z-score [3]	PBM binding z-score [4]	PBM binding z-score [5]	PBM binding z-score [6]	PBM binding z-score [7]	PBM binding z-score [8]
CCTATTAGTTGACCATGAGGGCAACCGAAGCTCG	2.22	1.32	1.16	0.831	0.812	2.11	1.79	1.43
ATCTCTAGGTAACAAGTTCATTGAAAGAGAGGAC	2.29	2.04	1.72	2.49	1.8	2.14	1.24	5.08
TCTATTAGTTGATTAGGGCTACCGAAACAGCGGA	-0.115	0.318	0.15	0.904	0.363	0.166	-0.0313	0.356
TCGAGTAGGTTACCAATCGGGCATTCAGCTTTCT	0.187	1.32	0.199	-0.0305	0.304	-0.223	-1.47	-1.01
CCAGACAGGTGAAAGGTAATTCAGTCTGGTACGC	0.45	1.04	0.643	-0.17	1.68	0.696	-0.243	-0.314
TCTCGGAGGACGCGAAAGGTCAGAGCTCGACATC	4.26	4.31	4.12	0.446	4.2	3.01	0.235	0.581
AATACAGGGTCATCGTAGGCCAGAATACGCACAG	3.68	5.69	5.13	3.5	6.42	4.4	1.5	3.25
GCATATAGGTAATACAAGGTGGAAGTCCGATTGT	-0.533	0.279	0.315	0.235	0.566	2.03	-0.457	-0.109
CGTCCAAGGTCATAGGAGGTGAGTGAAGACAGAT	4.33	5.74	5.64	3.53	5.36	5.3	2.93	2.82
CCTGCTAGGTCAATGGTCAGCTTAAGCAGCTCGC	3.14	3.62	4.2	2	2.25	2.31	0.712	0.066
CGTCCAAGGTGATAGGAGGTCAGTGAAGACAGAT	3.59	2.56	2.86	0.227	1.88	4.34	1.51	0.846
ATCGAAAGTTCGACGAGGTGAGTATACACCGTTT	1.42	1.75	1.85	1.63	1.28	2.5	0.567	1.59
CGAGACAGGTGAGAAGGTAACTCAGCCTCGATTA	0.319	0.434	0.338	-0.6	0.212	0.0357	-0.411	-0.621
CCTCAGAGGACAACAGGAGGTCAGAGCTGCCAGA	3.94	4.09	4.83	1.36	2.06	2.79	0.791	1.29
CCTGCTAGGTCATGGTCAGCCAATCTACAGTATG	3.14	3.98	4.45	1.26	3.04	3.07	1.18	0.0846
ACAGACAGGTGATGAAGGTACCTCAGGCTATCAT	-0.181	0.158	0.411	-0.579	0.4	0.509	-0.21	-0.451
ATCGAAAGGTCGTGAGGTGAGAATACAGAAAGGC	3.14	4.62	3.89	1.28	5.3	3.49	1.44	0.87
TCATATAGGTAAATGCTGGGTGAAAGTCCGATCT	0.617	0.24	0.16	1.48	0.693	0.785	0.692	0.384
GCTCTGAGGACAAGGTCAGAGCTTTGTCCGTAGA	2.95	3.16	3.63	1.43	2.38	3.95	3.55	1.11

Sequence	PBM binding z-score [1]	PBM binding z-score [2]	PBM binding z-score [3]	PBM binding z-score [4]	PBM binding z-score [5]	PBM binding z-score [6]	PBM binding z-score [7]	PBM binding z-score [8]
ACTTACGGGTCAACGAGGTTATAGCACGCGTATA	3.53	5.57	5.3	2.71	6.39	4.01	1.25	3.96
TCTTGTAGATCAAGCAGGTTAAGAATGCCTGAGT	0.163	-0.103	-0.0252	0.563	0.24	0.276	-0.376	0.0352
TAGCCTAGGTCATTCAGCGGCCAGTATAGAAAGC	2.81	5.65	4.44	1.85	3.07	2.74	0.53	1.04
TAGCCTATGTCATTCAGGGGCCAGTATAGAAAGC	0.708	1.65	0.547	-0.121	0.203	0.454	-0.611	-0.479
AATACAGCGTCACTAGGCCAGAGTAGGTACGAAT	-0.144	-0.145	0.173	-0.271	-0.094	-0.216	-0.342	-0.308
TATACAGGGTGAAAGGCCAGAGTACGAATGTCGA	1.29	1.67	1.69	-0.111	2.07	1.18	-0.0839	0.653
CGAACTAGGTCATTGACAGGACATTGAATAGTAA	2.8	4.62	4.56	2.52	2.75	2.9	0.971	1.62
TCATATAGGTAAATGCTAGGGGAAAGTCCGATCT	0.135	0.401	0.27	1.85	0.821	0.401	0.433	0.491
ATATGTAGGTTATCCGGTCATTCAGTTTGCGCAT	2.35	2.11	1.83	0.932	1.4	1.67	1.08	1.53
CCTAATTGGTCAAGGTCACACACGCTATAGGTAC	4.67	4.73	4.86	2.36	4.64	4.34	4.13	3.38
CCTACTGGGCCATCCGGTCATTGATATCAACGTT	1.9	0.787	1.34	-0.598	0.106	0.75	0.677	0.0499
CCTTACGGGTCACTGACAGGATATAGCATTTGGA	2.9	4.97	4.62	1.76	5.05	2.62	0.268	0.961
ATACCAAGGTGATCGTGAGGTAGTTGATACTAAC	0.262	0.422	0.424	-0.401	0.329	1.5	0.542	0.0713
AGTCAAAGATCAGGACGAGGTAACGTAAAGCACG	-0.273	0.544	0.425	-0.798	0.431	2.27	1.16	-0.321
AGAATGAGGTTATACGCAGATCAGGGAAGAAAGT	0.779	1.67	0.985	1.47	2.3	2.22	0.465	0.945
ACAGATAGGTGATGAAGGTAACTCAGGCTATCAT	0.0763	0.532	0.586	-0.397	0.485	0.83	-0.19	-0.247
AGAATGAGGTTATTAAGATGAGGGAATTGCGGTC	0.734	1.15	0.922	1.9	1.87	2.08	0.746	1.16
TCTTGCAGATCAACAGGAGGTTAAGAAAGATCGA	0.407	0.798	0.138	0.162	0.749	0.859	-0.241	-0.1
CCGAGTAGGTTATGGGCCATTCAGGCAACGGTGA	0.655	0.305	0.328	-0.165	0.5	0.298	0.0929	-0.0394

Sequence	PBM binding z-score [1]	PBM binding z-score [2]	PBM binding z-score [3]	PBM binding z-score [4]	PBM binding z-score [5]	PBM binding z-score [6]	PBM binding z-score [7]	PBM binding z-score [8]
ACAACGAGGGCAATGAGTTGATAGCACGGGTGGC	1.02	1.31	1.71	2.02	0.837	0.856	-0.343	2.98
CGTCAAAGTTCAAGGGAACGTAACAGAAAGCAGC	3.52	4.97	5.93	4.46	4.17	1.72	-0.254	2.72
CCTACTGGGCCACGAAAGGTCGTTGATTCAGTGA	2.27	1.65	1.29	-0.0734	2.09	2.26	-0.153	0.759
ACATACGGGTCAACGAGGTTATAGCACGCGTATA	3.66	5.55	5.24	2.49	5.71	3.82	0.951	3.69
GCTATTAGTTAAAAGGGCAACCGAATGATTCTCG	2.21	1.08	1.32	0.572	0.904	0.641	-0.221	0.339
TGAATGAGGTTATAAGACCAGGGAACGTTGCAAA	0.0287	1.39	0.814	0.698	1.99	1.77	-0.0902	0.336
CAAACTAGGTCAAAGTTCAAAGTCGAGCCAACCA	4.52	7.71	6.23	3.95	8.77	4.23	1.21	4.43
ATCTCTAGGTAACGATAGTTCAGTGAATGCAAAT	0.983	0.601	0.702	-0.137	0.128	0.928	0.354	0.517
ACCAGTTGGTCAGCTGAGGTCACACACAATTCGG	4.44	4.2	4.52	1.29	4.27	5.07	5	3.47
CCTTACGGGTGACGAGGTTATAGCACGACGAGCG	1.05	1.29	0.849	-0.461	1.95	1.33	0.317	0.36
CGTCCAAGGTCGAGGTCAGTGAAAGAGACTCGAA	4.16	4.8	5.32	2.57	4.65	3.93	2.42	2.96
CGTCCAAGGTCAGAGCGGTCAGTGAATGCCGAGT	4.33	5.22	6.15	2.61	3.84	3.6	1.54	2.42
TCTTGTAGATCAAAGGTTAAGAAAGCCGAAGCCT	1.36	1.68	0.776	0.652	3.27	1.27	-0.357	-0.0957
ACTTACGGGTCAACGCGGTTATAGCACGCGTATA	3.18	5.42	5.07	1.88	5.68	2.97	0.345	1.45
CCTGCTAGGTAAATGGTCAGCTAAAGCAGCTCGC	-0.0242	-0.351	-0.323	-0.0563	-0.478	-0.113	-0.416	-0.618
TTACCATGGTGAAAGGTCGTTGATGCACGCCTTG	2.03	2.17	1.04	0.434	3.19	1.64	0.0302	1.19
TCATATAGGAAAAGGTGAAAGTCGAACGATATGA	1.17	1.38	1.12	1.03	1.86	0.964	-0.616	0.135
ACTAGCAGGCCATGTTTGGGTCACTCAAACAAAG	1.98	2.04	1.42	-0.345	0.614	2.24	1.21	-0.169
ACTCGGAGGACAAAGTTCAGAGCTACGCCAGTGA	2.84	3.2	2.63	2.1	1.63	1.71	-0.296	2.54
